Epigenetic derep: regulators of epigenetic silencing causing reporter derepression in mouse cells; murine LDR cells, GFP reporter derepression, 30 h; Potency, µM (titrated, usually from 53.9 µM), without a hit: top-dose GFP activation, actives largely listed as activators; actives 0.2% (n = 280,000); also: % of control where 0% means no effect; nearly all actives have a fitted effect of over 60% in size
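Murine LDR cells carrying a silenced, genomically integrated CMV-driven GFP reporter were exposed to compound for 30 hours at 37 C. After PBS washes, GFP-positive cells (20–120 um objects) were counted by laser-scanning microplate cytometry.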
PINK1 expr mod: modulators of PINK1 expression; PINK1 immunofluorescence, high-content cytometry, 24 h; actives 0.2% (n = 410,000); Potency, µM (series often up to 76.6 µM), for inactives: at the top dose activation (PINK1 increase), actives largely listed as activators; active = well fitted activation curve with a large enough effect; inconclusive = small, poorly fitted or top-dose-only effect; cell line not stated here; also: % of control where 0% means no effect; nearly all actives have a fitted effect of over 65% in size
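Decision-based qHTS: stable cells, 24 h exposure to five compound concentrations, CCCP as control. Fixed cells stained for PINK1 plus nuclear, mitochondrial and cell markers, cytometer read.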
RORgamma inh: inhibitors of mouse ROR gamma transcriptional activity; P51450; Drosophila S2 Gal4-RORgamma UAS-luciferase reporter, 20 h; Potency, µM (series often up to 53.6 µM), inactives show top-dose activity change, negative = inhibition, hits mostly inhibitors; actives 5.4% (n = 310,000); AID 2551; also: % is scaled to controls: 0 for no effect and ±100 for the full control effect; nearly all actives have a fitted effect of over 60% in size
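Compounds are pin-transferred onto Drosophila Schneider cells expressing a copper-inducible Gal4–ROR gamma transactivation domain fusion. After 1 hr, copper sulfate is added to 700 uM final; luciferase is read 20 hr later.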
Sfp inh: blocks B. subtilis Sfp PPTase activity; actives 3.5% (n = 310,000); Biochemical Sfp PPTase activity, qHTS; AID 1490; Q9F4F7; Potency, µM, for inactives: largest response in the series, negative = inhibition, hits mostly inhibitors;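 also: the enzyme is Sfp with the accession as filed and its product quenches rhodamine fluorescence; 0% = enzyme reaction without inhibitor and -100% = no enzyme wells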
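With Hepes-Na pH 7.6 buffer containing 10 mM MgCl2, Sfp (15 nM) modified BHQ-2-YbbR (12.5 uM) using rhodamine-CoA (5 uM). Two reads 30 minutes apart at 525/598 nm yielded each well's rate.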
ClpP mod: qHTS Assay for Activators of ClpP | AID 651965, 2013 | purified B. subtilis ClpP, FRET peptide cleavage, 20 min | Potency, µM (highest dose often 57.5 µM), inactives show at the top dose activity change, negative = active | actives 1.9% (n = 340,000) | ATP-dependent Clp protease proteolytic subunit (Bacillus subtilis (strain 168)), P80244; active = well fitted falling curve with a large enough effect; inconclusive = small, poorly fitted or top-dose-only effect; inactive = no such curve, though single readings can be large or run the other way; also: the source files actives as falling curves though it sought activators and does not explain the sign; nearly all actives have a fitted effect of over 65% in size
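FRET quenching reversal measured ClpP activation: 10 microg/mL B. subtilis ClpP at pH 8 with the FRET-FV decapeptide, read at 430 nm after 320 nm excitation. The 20-min minus 0-min signal was scaled between DMSO/no-enzyme wells and ADEP (5.8 microM final).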
VP16 counter: inhibits Gal4-VP16 luciferase reporter, ROR gamma counter-screen; Drosophila S2 Gal4-VP16 UAS-luciferase, luminescence, 20 h; Potency, µM (titrated, usually from 53.6 µM), inactives show top-dose activity, negative = inhibition, hits mostly inhibitors; actives 3.5% (n = 310,000); AID 2546;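 also: Gal4-VP16 expression switched on by copper sulfate through the metallothionein promoter; % is scaled to controls: 0 for no effect and ±100 for the full control effect; nearly all actives have a fitted effect of over 50% in size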
* = called active by the depositor; [ ] = remark or other dose. Only some compounds are listed: those with a hit (about 8.1% of all), similar ones and a draw of the others. Unless noted, calls follow the shape of the dose curve; as a rule, active = well fitted curve in the direction sought with a large enough effect; inconclusive = small, poorly fitted or top-dose-only effect, or another doubt; inactive = no such curve, though single readings can be large; an effect the other way counts as inactive or inconclusive. Potency is read from the fitted curve at half-maximal effect.

What do the screens show for `O=C(N/N=C/c1ccccn1)c1ccc(NC(=O)c2ccc(F)cc2)cc1`?
PINK1 expr mod: -1%; RORgamma inh: -6%; Sfp inh: -24%; VP16 counter: 11%

What do the screens show for `CCCCSc1ncnc2c1c(-c1ccccc1)cn2-c1cccc(F)c1`?
Epigenetic derep: 0%; PINK1 expr mod: 2%; ClpP mod: -5%

Results for COc1ccc(Br)cc1C(=O)Nc1cccc2ccc(C)nc12 ?
Epigenetic derep: 1%; PINK1 expr mod: 0%; ClpP mod: inconclusive

How did COc1ccc(C)cc1Nc1nc(-c2c[nH]c3ccccc23)cs1 do in these assays?
Epigenetic derep: -1%; PINK1 expr mod: 1%; RORgamma inh: -2%[10 µM]; Sfp inh: 28µM*; VP16 counter: -1%

What do the screens show for `CC(C)CC(=O)NC(=S)Nc1ccc(S(=O)(=O)N2CCCC2)cc1`?
Epigenetic derep: 1%; PINK1 expr mod: -1%; RORgamma inh: 16µM*; Sfp inh: 11%; VP16 counter: -13%

How did Cc1ccc(C2C=C(c3ccc(Cl)cc3)Nc3nc(NC(=O)c4ccco4)nn32)cc1 (stereo not drawn) do in these assays?
Epigenetic derep: -1%; PINK1 expr mod: -1%; ClpP mod: 4%

What do the screens show for `S=c1[nH]ncn1/N=C/c1ccc(Br)cc1`?
Epigenetic derep: 0%; PINK1 expr mod: 1%; RORgamma inh: 2.2µM*; Sfp inh: -6%; ClpP mod: -2%; VP16 counter: 4µM*

How did O=C(Nc1nnc(-c2ccc(F)cc2)o1)c1ccco1 do in these assays?
Epigenetic derep: 1%; PINK1 expr mod: 1%; RORgamma inh: inconclusive; Sfp inh: 10%; ClpP mod: -3%; VP16 counter: 5µM*

How did CCn1c(=O)c(C(=O)NNC(=O)Cc2ccccc2)c(O)c2ccccc21 do in these assays?
PINK1 expr mod: 0%; RORgamma inh: 13µM*; Sfp inh: 16%; VP16 counter: -22%

How did O=C(NC(=S)NC1CCCCCC1)c1cncc(Br)c1 do in these assays?
Epigenetic derep: 0%; PINK1 expr mod: 2%; RORgamma inh: 3.5µM*; Sfp inh: -3%; ClpP mod: -5%; VP16 counter: 6.3µM*

Results for CCOc1ccc(NC(=O)NCc2ccc3c(c2)CCN3C(C)=O)cc1 ?
Epigenetic derep: 2%; PINK1 expr mod: 2%; ClpP mod: -3%

Results for CCCCn1c(=O)nc2n(-c3ccccc3C)c3ccccc3cc-2c1=O ?
Epigenetic derep: -2%; PINK1 expr mod: 4%; RORgamma inh: 6%; Sfp inh: -23%; ClpP mod: 18µM*; VP16 counter: -13%

Results for CN1CCN(C2=Cc3ccccc3Sc3cc(F)c(F)cc32)CC1 ?
Epigenetic derep: -4%; PINK1 expr mod: 15%; RORgamma inh: 7.9µM*; Sfp inh: 79µM*; ClpP mod: 1%; VP16 counter: 7.9µM*

How did O=c1c(Cl)c(O)c2cccc3c4ccccc4n1c23 do in these assays?
Epigenetic derep: 2%; PINK1 expr mod: -3%; RORgamma inh: 7%; Sfp inh: 14µM*; ClpP mod: 14µM*; VP16 counter: -26%

Results for Cc1ccc(NC(=S)NNC(=S)NC2CCCCC2)cc1 ?
Epigenetic derep: 1%; PINK1 expr mod: -1%; RORgamma inh: 16µM*; Sfp inh: 40µM*; ClpP mod: -1%; VP16 counter: inconclusive

How did C/C(=N\NC(=O)CN(c1ccccc1)S(C)(=O)=O)c1ccccc1O do in these assays?
Epigenetic derep: -3%; PINK1 expr mod: -1%; RORgamma inh: 0.71µM*; Sfp inh: -1%; VP16 counter: 3.5µM*

How did CN1/C(=C\P(=O)(N(C)C)N(C)C)C(C)(C)c2ccccc21 do in these assays?
Epigenetic derep: -1%; PINK1 expr mod: -1%[38.3 µM]; RORgamma inh: -39%; Sfp inh: -10%; ClpP mod: -1%; VP16 counter: 7.9µM*

Results for N#C/C(=C(\O)Cc1ccccc1)c1nc2ccccc2[nH]1 ?
Epigenetic derep: 1%; PINK1 expr mod: 2%; RORgamma inh: 2.8µM*; Sfp inh: -16%; ClpP mod: -21%; VP16 counter: inconclusive

Results for Cc1ccc(NC(=S)NCc2cccs2)c(C)c1 ?
Epigenetic derep: -1%; PINK1 expr mod: 6%; RORgamma inh: 2.2µM*; Sfp inh: 2%; ClpP mod: -2%; VP16 counter: 5.6µM*

What do the screens show for `COc1ccc(NC(=O)c2c(NCc3ccc(C)o3)sc3c2CCC(C)C3)cc1` (stereo not drawn)?
Epigenetic derep: 11%; PINK1 expr mod: 6%; ClpP mod: -3%

Results for CC(=O)c1ccc([N+](C)(C)C)cc1 ?
PINK1 expr mod: 0%; ClpP mod: -1%

What do the screens show for `N#Cc1c(N)oc(-c2ccccc2)c1-c1ccccc1`?
Epigenetic derep: inconclusive; PINK1 expr mod: -1%; RORgamma inh: 26%[10 µM]; Sfp inh: 7%; ClpP mod: -7%; VP16 counter: -1%

How did CCS(=O)(=O)N1CCN(c2ccc(C(=O)NC3C4CC5CC(C4)CC3C5)cc2[N+](=O)[O-])CC1 (stereo not drawn) do in these assays?
Epigenetic derep: -1%; PINK1 expr mod: 2%; RORgamma inh: inconclusive; Sfp inh: 5%; ClpP mod: 25µM*; VP16 counter: -19%

What do the screens show for `N#Cc1cccc(CS(=O)(=O)c2ccccc2)c1`?
Epigenetic derep: 0%; RORgamma inh: 10%; Sfp inh: -9%; VP16 counter: -14%

What do the screens show for `COc1ccc(S(=O)(=O)NCCc2cn3ccsc3n2)cc1OC`?
Epigenetic derep: 1%; PINK1 expr mod: 3%; ClpP mod: 0%

What do the screens show for `COc1ccc(Nc2cc(C)nc3ncnn23)c(OC)c1`?
Epigenetic derep: -4%; PINK1 expr mod: 0%; RORgamma inh: -45%; Sfp inh: 0%; ClpP mod: -1%; VP16 counter: 14%

How did Cc1nn(-c2ccc(Cl)cc2)c2nc(-c3cccnc3)cc(C(F)(F)F)c12 do in these assays?
Epigenetic derep: -1%; PINK1 expr mod: -1%; ClpP mod: -1%

What do the screens show for `Clc1ccc(-c2nn3c(-c4cc(-c5ccccc5)n[nH]4)nnc3s2)cc1`?
PINK1 expr mod: 0%; ClpP mod: -15%

Results for COc1ccccc1NC(=O)CC1Sc2ccc(C(F)(F)F)cc2NC1=O (stereo not drawn) ?
Epigenetic derep: 2%; PINK1 expr mod: 16%; ClpP mod: 1%
